In PubChem BioAssay (NCI) one finds growth data, which are given here for seven compounds.

Holding throughout (test): NCI-60 one-dose screen, 48 h (100 = growth as untreated, 0 = no growth, -100 = all killed)
What all share (conditions): 10 µM unless noted

Test [1] relates to DU-145 prostate.
Test [2] concerns K-562 leukemia.
The subject of test [3] is MALME-3M melanoma.
The subject of test [4] is MDA-MB-231 breast.
The subject of test [5] is RXF 393 renal.
The test system of test [6] is SF-268 CNS.
Test [7] deals with SF-295 CNS.
Test [8] relates to SF-539 CNS.
The subject of test [9] is UACC-257 melanoma.
The subject of test [10] is M14 melanoma.
The test system of test [11] is HCT-15 colon.
The subject of test [12] is HT29 colon.
In test [13] the test system is SNB-75 CNS.
For test [14], the system named is SNB-19 CNS.
Test [15] concerns U251 CNS.
Test [16] concerns PC-3 prostate.
In test [17] the test system is SK-MEL-5 melanoma.
Test [18] has as its system UACC-62 melanoma.
Test [19] concerns LOX IMVI melanoma.
The subject of test [20] is SK-MEL-28 melanoma.

Compounds without any hit were thinned out: in the full panel of roughly 83,000, 20% have a hit.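 Single-concentration screen, 48 h exposure, 96-well plates. Endpoint: percent growth. Below 10 = active.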 Values without a mark were called inactive. The source made the active and inactive calls.

With `CCc1ccc(NC(=O)N[C@@H](Cc2cc(F)cc(F)c2)C(=O)N[C@@H]2C(=O)N3C[C@H](O)C[C@H]3C(=O)N3CCOC[C@H]3C(=O)N[C@@H](C)C(=O)N3C[C@H](C)C[C@H]3C(=O)O[C@H]2C)cc1`, the growth was 42.6% in test [1]; 24.7% in test [2]; 39.4% in test [3]; 16.1% in test [4]; 88.1% in test [5]; 29.1% in test [6]. Further, the growth in test [7] was 81.9%; in test [8], 55.8%; in test [9], 21.5%; in test [10] it was 84.8%; in test [11], 108%; in test [12], 31.2%. Moreover, the growth was 8.76% (active) in [13]; 20.2% in test [14]; 24.8% in test [15]; 14.4% in test [16]; 85% in [17]; 29.7% in [18]. Moreover, the results for the growth in [19] and in [20] were 41.6% and 39.7%, respectively.
With `O=C(CSc1nc2ccc([N+](=O)[O-])cc2[nH]1)Nc1ccc(F)c(Cl)c1`, the growth in test [1] is 32.2%; in test [2], 11.9%; in [3], -5.67% (active); in test [4], 30.8%; in test [5], 29.7%; in test [6], 23.8%. The growth in test [7] is 18.1%; in [8], 35%; in [9], 10.5%; in test [10], 25.4%; in test [11], 18.5%; in [12], 14.4%. Further, the growth in test [13] was 28.7%; in [14] it was 11.6%; in [15] it was 11.6%; in test [16], 8.99% (active); in test [17], -10.8% (active); in [18] it was 5.92% (active). Also, the values for the growth in test [19] and in [20] were 24.2% and 22%, respectively.
On to `Cc1cccc(C[C@H](NC(=O)Nc2ccc(Cl)cc2F)C(=O)N[C@@H]2C(=O)N3C[C@H](O)C[C@H]3C(=O)N3CCN(C)C[C@H]3C(=O)N[C@@H](C)C(=O)N3C[C@H](C)C[C@H]3C(=O)O[C@H]2C)c1`, for which the growth was 36.3% in test [1]; 24.4% in [2]; 42.9% in [3]; 22.4% in test [4]; 81.7% in [5]; 30% in test [6]. The growth is 19.7% in test [7]; 53.8% in [8]; 22.6% in test [9]; 63.5% in test [10]; 105% in test [11]; 36% in test [12]. The growth is 18.8% in test [13]; 22.5% in [14]; 23.5% in test [15]; 19.6% in [16]; 40.7% in test [17]; 28.3% in test [18]. For the same compound, the growth is 40.9% in test [19] and 42.4% in [20].
As for `C#CCC(C(=O)OCC)C(=O)OCC`, the growth is 101% in [1]; 102% in test [2]; 110% in test [3]; 101% in test [4]; 128% in test [5]; 104% in [6]. In addition, the growth in test [7] was 103%; in [8], 101%; in [9] it was 108%; in test [10] it was 105%; in test [11], 106%; in test [12], 103%. For the same compound, the growth in test [13] is 90.5%; in [14], 102%; in [15], 104%; in test [16] it was 99.8%; in [17], 105%; in [18], 101%. Moreover, the growth in test [19] was 99.2%; in test [20], 109%.
Consider `COc1cc(NCc2ccccc2O)c2ncccc2c1`, for which the growth in test [1] is 112%; in [2], 97.3%; in [3], 92.9%; in test [4], 91.3%; in test [5], 100%; in test [6] it was 110%. Further, the growth in [7] was 129%; in test [8], 86%; in test [9], 109%; in test [10], 94.4%; in test [11], 77.8%; in test [12], 102%. Further, the growth was 64.5% in test [13]; 92.8% in test [14]; 98.9% in test [15]; 83.6% in [16]; 101% in [17]; 95% in [18]. Besides, the growth is 83.9% in [19] and 111% in test [20].
`Brc1ccc2c(c1)CN(C1CCCCC1)CO2`: the growth in test [1] is 111%; in test [2], 89.7%; in test [3], 115%; in test [4] it was 102%; in test [5], 107%; in [6], 96.4%. Further, the growth in test [7] was 104%; in [8], 98.2%; in test [9], 120%; in test [10], 105%; in test [11], 104%; in test [12], 103%. The growth in [13] is 82.2%; in [14], 103%; in test [15], 108%; in [16], 91.6%; in [17] it was 104%; in [18], 105%. Moreover, the growth in test [19] was 95.1%; in test [20], 118%.
Regarding `COc1ccc(NC(=O)Nc2ccc(-c3cccnc3)cc2N2CCC(CO)CC2)cc1`, the growth in test [1] is 55.3%; in test [2], 24.8%; in [3], 67.2%; in test [4], 34.2%; in test [5] it was 13.1%; in [6], 52.5%. The growth in test [7] was 32%; in test [8], 15.1%; in test [9], 46.6%; in [10] it was 63.3%; in test [11] it was 43.7%; in test [12] it was 9.77% (active). The growth in test [13] is 51.3%; in [14] it was 49.3%; in test [15] it was 33%; in test [16], 83.7%; in [17], -38.3% (active); in test [18], 68.7%. Besides, the growth in test [19] is 71.9%; in [20], 18.7%.
